DAX1 inh-1: blocks DAX1 repression of SF-1 activated StAR promoter. HEK293T StAR-luciferase reporter, SF-1/DAX-1 repression relief. inhibition, % at 6.8 µM. 1.1% of 370,000 active. AID 652010;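 active = inhibition above the mean over all tested compounds plus 3 SD, cut at about 3.6% in these data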;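 note: 0% = DAX-1 cells with DMSO and 100% = cells lacking DAX-1 with DMSO; higher inhibition means more luminescence from relief of DAX-1 repression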
DAX1 inh-2: NR0B1 (DAX1) inhibition; inhibition, % at 6.75 µM; HEK293 Gal4-DAX1 luciferase reporter, luminescence; 0.99% of 340,000 active; P51843; AID 504766;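 active = inhibition above the mean over all tested compounds plus 3 SD, cut at about 4.2% in these data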;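 note: 0% = DAX1-transfected cells with DMSO and 100% = empty-vector control cells with DMSO; inhibition shows as a rise in luminescence from relieved DAX1 repression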
Target sequence (P51843 207-470 limits assumed): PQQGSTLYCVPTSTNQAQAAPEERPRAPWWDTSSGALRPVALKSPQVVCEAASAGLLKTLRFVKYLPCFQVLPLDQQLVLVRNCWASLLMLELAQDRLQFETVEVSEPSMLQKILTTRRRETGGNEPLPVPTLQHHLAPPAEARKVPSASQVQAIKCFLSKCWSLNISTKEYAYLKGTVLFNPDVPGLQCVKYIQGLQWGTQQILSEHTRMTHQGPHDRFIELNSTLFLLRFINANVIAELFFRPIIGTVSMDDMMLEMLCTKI
hcDAF12 agonist: activates DAF-12 receptor from parasite H. contortus; activation, % at 6.8 µM; HEK293 hcDAF-12 lit1-tk-luc reporter, luminescence; 0% DMSO, 100% Δ7-dafachronic acid; 1.4% of 370,000 active;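 active = activation above the mean of all tested compounds plus 3 SD, cut at about 5.5% in these data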;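 note: 100% = response to 3 µM Δ7-dafachronic acid high control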
hgDAF-12 ag: hgDAF-12 agonism, primary luciferase screen; HEK293 GAL4-hgDAF12 UAS-luciferase reporter, agonist luminescence; normalized to butyrate control; activation, % at 6.8 µM; 1.8% of 370,000 active;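 active = activation above a cutoff set at the mean of all screened compounds plus 3 SD, cut at about 10% in these data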;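 note: 0% = DMSO wells and 100% = sodium butyrate wells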
ssDAF12 agonist: S. stercoralis DAF-12 activation, primary screen. 1% of 370,000 active. activation, % at 6.8 µM. AID 652126. HEK293 ssDAF-12/GRIP1 lit1-tk-luc reporter, luminescence; % of 3 µM dafachronic acid response;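 active = activation above the mean over all tested compounds plus 3 SD, cut at about 0.9% in these data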;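 note: 0% = DMSO-only wells and 100% = 3 µM delta7-dafachronic acid wells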
* marks the source's active call; other numbers are inactive results; . = no result given. This is a sample that favours compounds with a hit; in the whole collection about 4.1% have one here.

SMILES	DAX1 inh-1	DAX1 inh-2	hcDAF12 agonist	hgDAF-12 ag	ssDAF12 agonist
COc1ccc(Nc2cc(C)nc3nc(C)nn23)c(OC)c1	0	5.1*	-1	-2	-1
O=C(c1c[nH]c2ccccc12)C(Cl)c1ccccc1 (centres undefined)	-1	-3	1	-8	-1
CC1CC(C)(C)NC(=S)N1CC(=O)N1CCN(Cc2ccc3c(c2)OCO3)CC1 (centres undefined)	0	0	-2	-2	-1
CCC(=O)c1ccc(OCc2ccc(C#N)cc2)cc1	2	2	0	12*	0
O=C(CSc1nnc(C2COc3ccccc3O2)o1)Nc1nccs1 (centres undefined)	.	4.4*	.	.	.
O=C(COC(=O)c1n[nH]c2ccccc12)Nc1ccccc1	2	10*	2	10	0
Cc1cc(C(=O)NNC(=O)c2cccc(Cl)c2)no1	0	.	0	1	-1
Cc1ccccc1-c1cc2c(c3c1ccn3C)C1CCC2C1 (centres undefined)	1	.	-1	2	-1
CC(=O)c1ccc(NC(=S)N2CCN(CCO)CC2)cc1	0	4.8*	-1	0	-1
CC(CC(=O)Nc1ccc2c(c1)c(=O)n(C)n2Cc1ccc(F)cc1)c1ccccc1 (centres undefined)	-1	.	-2	-3	-1
Cc1cccnc1NC(=O)Nc1ccc(Cl)cc1	1	4.3*	3	7	0
CC(C)N1C(=O)S/C(=C/c2ccccc2OCc2ccc(C(=O)O)cc2)C1=O	0	0	-1	-1	-1
CC1CC(=O)c2cnc(Nc3ccccc3)nc2C1 (centres undefined)	4.0*	3	4	10	0
C=CCSc1nnc2nc3[nH]c4c(C)cccc4c3nn12	1	1	4	6	0.9*
Cn1c(=N)n(CC(=O)c2ccc(F)cc2)c2ccccc21	0	-2	13*	11*	1.2*
COc1ccc2c(=O)c3c(=O)n(CCc4ccccc4)c(C(C)C)nc3oc2c1	0	4.7*	1	0	-1
O=C(Cc1ccc(-c2ccccc2)cc1)N1CCOCC1	0	0	0	-2	-1
COc1ccc(NC(=O)C(NC(=O)Cc2cccs2)c2ccccc2)cc1 (centres undefined)	0	-2	0	-1	-1
CCOc1ccc(C(=O)NC2CCCCCCC2)cc1	3	2	6.1*	12*	1
Cc1cc(C)n(-c2ncnc3sc4c(c23)CC(C)CC4)n1 (centres undefined)	-1	-1	-1	2	-1
COC(=O)[C@]12C[C@H](CC(=O)NCCc3ccccc3OC)C(=O)N(Cc3ccc(Cl)cc3Cl)C1=C[C@H](C(C)(C)C)O[C@@H]2C	-2	.	-2	0	-2
COc1ccc(-n2cc(COC(=O)NCCc3ccccc3)nn2)cc1	0	.	-1	0	0
O=C(Nc1ccccc1)c1ccn[nH]1	2	4.3*	5	8	0
O=C(NNC(=O)c1ccncc1)Nc1ccc(N=Nc2ccccc2)cc1	2	0	5	10*	1
c1ccc2sc(NC3=NCN(C4CCCCCC4)CN3)nc2c1	0	-1	3	1	1.5*
SMILES	DAX1 inh-1	DAX1 inh-2	hcDAF12 agonist	hgDAF-12 ag	ssDAF12 agonist
Nc1[nH]c(C(=O)c2ccccc2)c(-c2cccc3ccccc23)c1C(=O)c1cccs1	1	.	4	3	0
CC(=O)c1cccc(NC(=O)c2ccc(NS(C)(=O)=O)cc2)c1	0	0	-2	-2	-1
COC(=O)[C@@H]1Cc2c([nH]c3ccccc23)C2CCC(=O)N21 (some centres undefined)	0	0	1	-1	0
CC1(Oc2ccccc2-c2ccn[nH]2)CCN(Cc2ccc(OC(F)(F)F)cc2)C1 (centres undefined)	0	.	0	1	-1
Cc1cccc(CCNC(=O)CSc2nc3c([nH]2)c(=O)n(C)c(=O)n3C)c1	1	.	-2	2	-1
CCCCNC(=S)N(CCCO)Cc1cc2cc3c(cc2[nH]c1=O)OCCO3	0	1	0	0	-1
COc1ccc(Br)cc1/C=N/n1c(COc2ccccc2)n[nH]c1=S	0	0	0	-1	-1
COc1ccc(S(=O)(=O)N2N=C(c3ccc(NS(C)(=O)=O)cc3)CC2c2ccco2)cc1 (centres undefined)	1	2	5.6*	2	1.3*
COc1ccc(Nc2nc(N)nc(CSC(=S)N3CCN(C)CC3)n2)cc1	-1	2	0	4	5.4*
Fc1ccc(N/N=C/c2ccncc2)c(F)c1	2	0	-1	4	-1
O=C(Nc1ccc(F)cc1)C(c1cc2ccccc2o1)N1CCN(c2cccc(C(F)(F)F)n2)CC1 (centres undefined)	1	.	1	-1	2.3*
c1csc(-c2ccn[nH]2)c1	1	-1	0	2	-1
Cc1c(CC(=O)Nc2ccc(Cl)cc2)sc2ccc(Cl)cc12	0	6.4*	0	2	-1
C=CCn1c(=O)c2ccccc2n2c(SCc3nc4ccccc4s3)nnc12	1	0	5	7	1.2*
O=C(COC(=O)c1cccc(S(=O)(=O)N2CCCC2)c1)Nc1cccc(Br)c1	1	0	3	-1	0
CN(C)S(=O)(=O)Oc1ccc(C(=O)Nc2ccc([N+](=O)[O-])cc2)cc1	-2	-4	-3	-5	-2
CSCC[C@H](NC(=O)Cc1c(C)c2cc3c(C)c(C)oc3cc2oc1=O)C(=O)N[C@@H](C(=O)O)c1ccccc1	2	.	0	0	-1
CN(C)C(CNC(=O)CCCc1c[nH]c2ccccc12)c1ccco1 (centres undefined)	0	5.8*	-2	1	-2
N#CCCN(Cc1cccnc1)C(=S)NC(=O)c1ccccc1	-1	4.6*	2	1	-1
Cc1ccc(-c2cc(C(=O)N3CCOCC3)c3ccccc3n2)cc1	-1	0	2	4	-1
COc1ccc(NC(=O)CSc2nnc(CNC(=O)COc3ccc(Cl)cc3)o2)cc1	0	0	1	13*	-2
CCOC(=O)c1c(NC(=O)CSc2nc3cc(Cl)ccc3s2)sc(C(C)=O)c1C	0	.	5.8*	1	-1
COc1ccc(NC(=O)Cc2cccs2)c(OC)c1	1	-1	1	10*	0
O=C(CC(=O)c1ccccc1)Nc1ccccc1	1	4.5*	2	6	0
Nc1ncnc(Nc2ccc(F)cc2)n1	0	-1	-2	0	-2
C(=C\c1ccccc1)/CNCC1CCCO1 (centres undefined)	0	0	3	7	1.6*
CC(O)(c1ccccc1)c1nc(-c2cccc(C(=O)O)c2)cs1 (centres undefined)	3	.	3	11*	0
